This note sets out measurements from PubChem BioAssay.

SMILES strings stand for the structures.

Chain of Torsin-1A (Homo sapiens) (O14656 whole entry, looked up): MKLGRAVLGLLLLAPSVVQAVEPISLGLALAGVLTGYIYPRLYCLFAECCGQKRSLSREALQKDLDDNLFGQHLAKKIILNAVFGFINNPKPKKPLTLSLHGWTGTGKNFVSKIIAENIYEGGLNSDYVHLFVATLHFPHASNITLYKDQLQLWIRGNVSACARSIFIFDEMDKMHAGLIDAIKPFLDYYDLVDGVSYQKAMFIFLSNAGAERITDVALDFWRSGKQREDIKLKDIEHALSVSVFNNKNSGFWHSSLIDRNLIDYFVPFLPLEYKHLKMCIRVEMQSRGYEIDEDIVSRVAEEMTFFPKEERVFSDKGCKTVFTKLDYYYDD

This test has as its target Torsin-1A (Homo sapiens) (UniProt O14656). The test is described as follows: small-molecule binders of mutant TOR1A in lysate, primary screen, cell lysate, small-molecule microarray, COS7 lysate, 635/667 nm fluorescence (AID 1150).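 Note: score pools 667 nm emission and signal to noise measuring lysate protein binding.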 The conditions noted are these: COS7 hTOR1A mutant lysate, 635 nm fluorescence, higher = more signal.
`CC(C)Cc1ccc(CN2CC[C@@H](NC(=O)Nc3ccccc3)C2)cc1` yielded a composite z-score of 0.274.
As for `CC(C)C[C@@H]1NC(=O)[C@@H]2C[C@H](C(=O)NCCCCN(C)C)[C@H](c3cccc(OCCO)c3)N2C1=O`, the composite z-score worked out at 0.718.
In the case of `CC1CC/C=C\[C@H]2OC34C=CCN(C(C)C)C(=O)[C@H]3N(CCCCCCO)C(=O)[C@@H]4C2C(=O)O1` (stereo not given in full), the composite z-score is -1.19.
As for `COc1ccc(CCNC(=O)[C@@]2(Sc3ccc(C)cc3)CC(=O)N(C3Cc4ccccc4C3)[C@@H]2c2ccc(CO)cc2)cc1`, the figure is 0.811.
With `COc1ccc(-c2nc(-c3ccccc3)c3c(c2C)CO[Si]3(C(C)C)C(C)C)cn1`, the composite z-score is -0.129.
For the molecule `CCCC[C@@H]1C[C@H]1[C@@H](NC(=O)c1cccs1)c1ccc(C(F)(F)F)cc1`, the composite z-score was -0.589.
In the case of `CN1C(=O)C2C=CC(C(O)c3ccc(F)cc3)N(Nc3ccccc3)C2C1=O` (stereo not given), the composite z-score was found to be 0.363.
`OCC1CC(c2ccccc2)=NO1` (stereo not given): the composite z-score is 0.322.
Turning to `COC1OC[C@]2(C)[C@H]3C4=C(CN2C(=O)OC(C)(C)C)[C@H](C)C(CO)C(CO)C4CC[C@@H]13` (stereo not given in full), the composite z-score worked out at 0.86.
`NCCCCCCNC(=O)[C@@H]1C[C@@H]2C(=O)N[C@@H](CCCCN)C(=O)N2[C@@H]1c1cccc(OCCO)c1`: the composite z-score worked out at 1.2.
As to `CCOC(=O)C1=C[C@@H](c2ccccc2)N(S(=O)(=O)c2ccc(C)cc2)[C@H]1c1ccccc1Cl`, the composite z-score was found to be 0.273.
As for `CCOc1cc(C(O)C2C=CC3C(=O)N(c4ccccc4)C(=O)C3N2Nc2ccc(C#N)cc2)ccc1O` (stereo not given), the composite z-score turned out to be 0.115.
As for `CCCCCCCCCCC(O)C1C=CC2C(=O)N(C)C(=O)C2N1NC(=O)OC(C)(C)C` (stereo not given), the figure is 0.0812; as for `NCCCCCNC(=O)[C@@H]1C[C@@H]2C(=O)NCC(=O)N2[C@@H]1c1cccc(OCCO)c1`, 0.59; as for `[N-]=[N+]=NCc1ccccc1[C@H]1OC(c2ccc(OCCCO)cc2)=N[C@@]1(CCS(=O)(=O)c1ccccc1)C(=O)N1CCCCC1`, 1.28.
In turn, `CCOC(=O)C[C@H]1[C@H](OC(=O)c2ccccc2-c2ccccc2)[C@@H](NC(=O)c2ccc(-c3ccccc3)cc2)c2cc(OCCCO)ccc2N1C(=O)c1ccc2ccccc2n1` returned a composite z-score of 0.554.
As for `CCCCCCc1nc(C2CC2)cc2c1[Si](C(C)C)(C(C)C)OC2`, the figure is -0.751; as for `O=C1C[C@@](C(=O)NCCN2CCOCC2)(c2ccc([N+](=O)[O-])cc2)[C@@H](c2ccc(CO)cc2I)N1C1CCCCC1`, 0.896.
As to `COC(=O)[C@@]1(Cc2ccc(OC)cc2)[C@H]2c3cc(C(=O)N4CCCC4)n(Cc4c(-c5ccccc5)noc4C)c3C[C@H]2CN1C(=O)c1ccccc1`, the composite z-score came to 0.776.
The molecule `CC(C)(C)N1CC=CC23O[C@@H]4C=CCCOC(=O)C4[C@H]2C(=O)N(CCO)[C@@H]3C1=O` (stereo not given in full) yielded a composite z-score of -0.664.
`O=C1O[C@@H](c2ccccc2)[C@@H](c2ccccc2)N2[C@@H](c3ccccc3OCCO)[C@]3(C(=O)Nc4ccc(C#CCCO)cc43)[C@@H](C(=O)N3CCCCCCC3)[C@H]12`: the composite z-score is 2.96.
The molecule `CO[C@]12C=C(Br)[C@@H](C[C@@H]1c1cccc(C)c1)[C@@]1(CO1)C2=O` came in with a composite z-score of -0.407.
On to `O=C1C2C=CC(C(O)c3ccccc3)N(Nc3ccccc3F)C2C(=O)N1c1ccccc1` (stereo not given), for which the composite z-score was -0.493.
`CC[C@H]1C2=C3C(CC[C@H]4C(OCc5ccc(F)cc5C(F)(F)F)OC[C@](C)([C@@H]34)N(C(=O)OC(C)(C)C)C2)C(COC)C1COC` (stereo not given in full) showed a composite z-score of -0.0476.
Take `Cc1ccc(S[C@]2(C(=O)O)CC(=O)N(C3Cc4ccccc4C3)[C@@H]2c2ccc(CO)cc2)cc1`: the composite z-score was determined as 0.431.
Turning to `COc1ccc(NC(=O)O[C@H]2[C@H](OC(=O)Nc3ccccc3)[C@@H](OC(=O)Nc3ccccc3)[C@@H](OC)O[C@@H]2CO)cc1`, the composite z-score was found to be 1.26.
`CCCC[C@@H]1C[C@H]1[C@@H](NC(=O)Cc1ccccc1)c1ccc(-c2ccccc2)cc1`: the composite z-score was determined as 0.21.
Under `N#Cc1ccc(NN2C(C(O)c3ccc(F)cc3)C=CC3C(=O)N(c4ccccc4)C(=O)C32)cc1` (stereo not given) stands -0.0504; under `[N-]=[N+]=NCc1ccccc1C[C@]1(C(N)=O)N=C(c2ccc(OCCCO)cc2)O[C@H]1c1ccccc1`, 0.885.
In turn, `COCCCNC(=O)[C@@]1(Cc2ccccc2N=[N+]=[N-])N=C(c2ccc(OCCCO)cc2)O[C@H]1c1ccccc1` yielded a composite z-score of 3.61.
`CN(C)CCCNC(=O)[C@@H]1c2ccccc2C(=O)N(Cc2ccccc2Cl)[C@H]1c1ccc(CO)cc1` registered a composite z-score of 0.798.
`C=C(/C(=C/C[C@H](OC(=O)c1ccncc1)c1ccc(CO)o1)c1cc(C(=O)OC)ccc1OC)C(C)C` displayed a composite z-score of 1.81.
`C=CCC(OC(C)=O)[C@@H]1[C@@H](N(Cc2ccc(-c3cccc(C(F)(F)F)c3)o2)C(=O)c2ccc(-c3ccccc3)cc2)c2cc(OCCCO)ccc2N1C(=O)c1ccc2ccccc2n1` (stereo not given in full) yielded a composite z-score of -0.0764.
In turn, `CCCCN1CC=CC23O[C@@H]4/C=C\CCC(C)OC(=O)C4[C@H]2C(=O)N(C(CO)C(C)C)[C@@H]3C1=O` (stereo not given in full) registered a composite z-score of 0.517.
Take `[N-]=[N+]=Nc1ccccc1[C@H]1OC(c2ccc(OCCCO)cc2)=N[C@@]1(Cc1ccccc1)C(=O)N1CCCCC1`: the composite z-score was determined as 0.373.
